The campaign covered roughly 68,000 compounds. About 2,700 (4%) showed an effect of 50% or more. Many of the other results were omitted from the sample, so strong results are more common in it than they were.
tested on: Plasmodium berghei; assay: Screen against P. berghei liver stage (PbLuc), transformed with Luciferase, at 2uM; format: functional, HepG2; conditions: tested at 2 uM

Structure (SMILES)	INHIBITION [%]
OC1(Cn2ccc3ncccc32)CCN(Cc2ccccc2F)CC1	22.81
Cc1nnc([C@H]2C[C@H]3OCC[C@H]3N(S(=O)(=O)C3CC3)C2)o1	50.32
N#Cc1c(N2CCN(CC3CCOC3)CC2)nc2ccccn12 (centres undefined)	83.18
O=C(Nc1ccc(-c2ccccc2)cc1)N1C[C@@H]2CNC[C@]2(C(=O)O)C1	51.42
CCC(=O)N1CCCC1C(=O)N1CCC(Cc2ccc(F)cc2)CC1 (centres undefined)	69.52
CCCNC(=O)C1CCCN(Cc2csc(C(C)(C)C)n2)C1 (centres undefined)	52.87
COCC(=O)N1CCC2(CC1)COC(COCc1ccccn1)C2 (centres undefined)	37.41
CC(=O)N1CCC2(CC1)CN(CC1CC1)c1ccc(F)cc12	-18.44
Fc1cccc(-c2nnn3c2COC(CNc2ncccn2)C3)c1 (centres undefined)	39.47
Cn1cc(CN2CCN(CC3(c4ccccc4)CC3)CC2)cn1	27.03
CCS(=O)(=O)c1ncc(CN(C)Cc2ccccc2Cl)n1CCOC	-5.13
O=C(NC[C@H]1C[C@@H]2CN(C(=O)c3ccco3)C[C@@H]2O1)c1ccsc1	34.93
CC(C)c1nc(C2CCCN(C(=O)CCCn3cncn3)C2)no1 (centres undefined)	-45.72
Cc1cc2c(N3CCC(N(C)CCc4cnn(C)c4)CC3)ncnc2s1	-15.4
Cc1cnc(NC(=O)NC(CCO)c2cccs2)s1 (centres undefined)	-11.51
CC(O)c1cccc(OCc2ccon2)c1 (centres undefined)	46.28
O=C(C1CN(CC2CC2)CC12CCOCC2)N1CCCC1 (centres undefined)	31.41
CC(CC(=O)NCCNS(C)(=O)=O)C1CCCCC1 (centres undefined)	-13.76
CCN(Cc1noc(CC(C)C)n1)Cc1ccccc1Cl	-33.2
CC(C)[C@@H]1CN(C(=O)CN(C)Cc2ccc(F)cc2)C[C@H]1C(=O)O	72.49
COCC(NC(=O)c1ccoc1C)c1cccc(C(F)(F)F)c1 (centres undefined)	74.22
COC(=O)c1ccc2ccn(CC3COCCO3)c(=O)c2c1 (centres undefined)	21
Cc1cc(C(=O)N2CCC3(CCNCC3)CC2)c2cccc(C)c2n1	-26.08
c1cn(Cc2nnc(C3CCN(C4CCOCC4)CC3)n2C2CC2)cn1	24.88
CCN(Cc1nnsc1Cl)C(C)c1ccc(C#N)cc1 (centres undefined)	56.49
Cc1ccc(Oc2c(F)cccc2OC[C@@H](N)CC(C)C)cc1	16.01

Structure (SMILES)	INHIBITION [%]
Cn1ccnc1CNCCNc1ncc(Cl)cc1Cl	57.43
CCn1cc(N)c(-c2nnc3n2CCCC3)n1	-37.89
Cc1cc(Cc2ccccc2)cc(C2CCCNC2)n1 (centres undefined)	-24.98
O=C(NCC1CC1)C1CN(C(=O)c2ccncc2)CC12CCOCC2 (centres undefined)	-12.21
CCCn1nc(C)c(CNC(=O)c2snnc2C)c1C	32.26
Cn1ccnc1N1CCN(C(=O)Cc2ccc(Cl)cc2)CC1	29.05
Cc1noc(C)c1CCC(=O)N1CCCC(n2ccnc2C)C1 (centres undefined)	11.18
CN(C)C(=O)C1CCC2(CCN(Cc3ccc4ccccc4n3)CC2)O1 (centres undefined)	23.26
CC(C)n1cc(N2CC(C(=O)N3CCCC3)CC2=O)cn1 (centres undefined)	-69.99
CN(C)c1ncccc1CNC(=O)N1CCCC1c1ccsc1 (centres undefined)	43.93
COc1cc(CNCCn2cc(C)cn2)c2c(c1)CC(C)O2 (centres undefined)	-11.26
CC1CCN(C(=O)[C@@H]2C[C@@H]3CCN(Cc4nccs4)C[C@H]3O2)CC1	31.76
Cc1cncc(NC(=O)c2ccc(CN3CC[C@H](O)C3)cc2)c1	42.48
COCCN1CCC2(CC1)CC(N1CCOCC1)c1ccc(C)cc12 (centres undefined)	17.47
CC(C)Cc1cc(NC(=O)c2ccc3[nH]nnc3c2)n(C)n1	50.61
Cc1nc(NCCC23CCCN2CCC3)cc(C2CCNCC2)n1	50.61
CCN1CCC2(CCC1=O)CN(c1ccnc(SC)n1)CCN2C (centres undefined)	-1.27
CC(C)c1noc(CN2CCOCC2C)n1 (centres undefined)	27.86
Cc1cnc(CNC(=O)[C@@]23CCO[C@@H]2CCN(C2CCCC2)C3)cn1	-7.71
CCCn1ncc(CN2C[C@@H]3CCCN3C[C@H]2Cc2ccccc2)c1C	37.6
O=C1[C@H]2CN(CC3CC3)C[C@H]2CN1Cc1cccc(F)c1	26.52
C1CCCN(c2nc(C3CC3)no2)CC1	28.02
O=C(Cc1cccnc1)NCCSc1ccccc1F	-10.89
Cc1ccc(C(=O)N2CCc3ncnc(C)c3CC2)o1	32.97
Cc1cccc(C(=O)N2CC[C@H]3C[C@@H](C)O[C@@H]3C2)n1	1.29
CC(NC(=O)COc1nc(C(C)(C)C)no1)c1ccco1 (centres undefined)	1.22

Structure (SMILES)	INHIBITION [%]
COCCn1ccnc1C1CCCN(C(=O)CSc2nnc(C)o2)C1 (centres undefined)	-7.17
COC(=O)N1CCCN(C(=O)c2cccc3cccnc23)CC1	5.72
Cc1nnc2n1CCN(C(=O)C(C)Oc1ccc(C#N)cc1)C2 (centres undefined)	35.56
CC1CN(Cc2noc(C3CC3)n2)CCN1Cc1nccn1C (centres undefined)	14.82
CCN1CC2(CCC1=O)CCN(Cc1cccc(OC(F)F)c1)CC2	-1.38
CC(CCc1ccco1)NC(=O)Nc1cc(C(F)(F)F)c[nH]c1=O (centres undefined)	57.95
O=C(c1cccc(-n2cccn2)c1)N1CCCOC(CN2CCCC2)C1 (centres undefined)	33.9
COc1cccc(OCCc2nc3c(cc2C(N)=O)CCC3)c1	23.18
c1cncc(C2COC3(CCN(Cc4ccsc4)CC3)C2)c1 (centres undefined)	32.85
Cc1nc(CCNC(=O)NC(C)Cn2cccn2)cs1 (centres undefined)	38.76
Cn1cc(CNC2CCc3ncnn3C2)c(-c2ccncc2)n1 (centres undefined)	49.88
CC(=O)N1CC(Cc2nccc3ccn(C)c23)C1	20.08
O=C(Cc1ccccn1)N1CCC2(CCCN(CC3CCOCC3)C2)C1 (centres undefined)	-16.36
Cc1ccc2oc(=O)n(CC(=O)N3CCC4(CC3)CN(C)C(=O)O4)c2c1	-55.13
CSc1nccc(N2CCC(NCc3ccc4c(c3)OCO4)CC2)n1	46.95
Cc1ccc(C(=O)N2CCC3(CCCCC3)C2)c(=O)[nH]1	-8.54
Cc1cccc(CN2C[C@@H]3OCCN(c4ccnc(N(C)C)n4)[C@@H]3C2)c1	53.55
CCc1cnc(CNC(=O)NCCCO)s1	52.85
Cc1noc(C2CCCN(C(=O)CCNc3ncccn3)C2)n1 (centres undefined)	31.78
CCN1CC(CN(C)Cc2nc(-c3cccc(Cl)c3)oc2C)CC1=O (centres undefined)	32.26
CS(=O)(=O)N1CCC2(CC1)COC(COc1ccccn1)C2 (centres undefined)	46.32
COc1cc(N2CCC3(CCN(Cc4csc(C)n4)C3)CC2)ncn1	7.76
O=C(NC1CCC1)C1=NOC2(CCN(Cc3ccc(F)cc3)C2)C1 (centres undefined)	34.13
O=C(Cc1cccs1)NCC(=O)Nc1cn[nH]c1	28.49
Cc1nn2cccnc2c1C(=O)N1CCCC(n2ccnc2C)C1 (centres undefined)	56.02
CCC[C@H]1CN(CCCO)C[C@@H]1NC(=O)Cn1cc(C)cn1	3.97

Structure (SMILES)	INHIBITION [%]
N#Cc1cccc(C(=O)NC2CCc3c(ccc(=O)n3CC3CC3)C2)c1 (centres undefined)	-7.45
CC(=O)c1c(F)cccc1NCC(O)C1CC1 (centres undefined)	31.96
Cc1ccoc1C1=NNC(=CN2CCn3c(nnc3C(C)C)C2)O1	83.22
Cc1nc(-c2ccsc2)ccc1C(=O)NCCN1CCOCC1	13
Cn1nc(C(=O)N2CCC(Oc3ccc(C#N)cn3)CC2)ccc1=O	37.08
Cn1ncnc1-c1ccnc(N2CCC(C(O)c3cccs3)CC2)n1 (centres undefined)	39.98
CNc1[nH]nc(N)c1NC(=O)c1ccccc1	-11.22
Cc1cc(CN2CCC3(CC2)CC(C(=O)O)N(C(=O)C2CC2)C3)oc1C (centres undefined)	9.11
CC(C)NS(=O)(=O)c1cc(C(=O)O)cc(-c2ccc(CN(C)C)cc2)c1	15.42
Cn1ccnc1CN1CCN(CC(O)c2ccc(F)c(F)c2)CC1 (centres undefined)	56.67
CN1CCCCC1CCC(=O)NCCCn1ncc2ccccc21 (centres undefined)	28.19
CC(=O)N[C@H]1CCO[C@@H](c2cccc(NC(=O)c3ccc(=O)[nH]n3)c2)C1	-3.15
COCCN1CCC(CNC(=O)C2(c3ccc(F)cc3)CCC2)CC1	66.2
CCc1cnc(CN(C(C)=O)C2CCN(Cc3nccn3C)C2)o1 (centres undefined)	10.22
NC(=O)CC1CCN(C(=O)NCCc2ccc(Cl)s2)CC1	15.47
Cc1occc1C(=O)N1CCC2(CCN(Cc3nccs3)CC2)C1	-114.33
CN(Cc1cncnc1)[C@@H]1CN(C(=O)c2ccco2)[C@@H]2CCCO[C@H]12	8.17
O=C(c1cccnc1)N1CCC2(CC1)CCN(c1ccsc1)C2=O	-8.05
CCn1cc(NC(=O)NCC(O)c2ccccc2)cn1 (centres undefined)	20.28
CCCC(=O)NCC(=O)NC(c1ccc(Cl)cc1)C(F)(F)F (centres undefined)	28.25
CC(C)c1nnc2n1CCN(Cc1ncc(-c3ccccc3)o1)C2	-58.75
CN(C)c1ccc(C(=O)NCCCNc2ccc(C(F)(F)F)cn2)cc1	25.74
Cn1c(-c2ccccc2Cl)nc2cc(C(=O)NC(CO)CO)cnc21	56.89
COc1ccnc(N2CCN(Cc3ncc(-c4ccccc4)o3)CC2)n1	-41.69
N#Cc1ccnc(N2CCC(c3nccn3Cc3cscn3)CC2)c1	45.58
N#Cc1ccc(SCCOCCO)c(F)c1	53.63

— ChEMBL document CHEMBL4513216, “Probing the Open Global Health Chemical Diversity Library for Multistage-Active Starting Points for Next-Generation Antimalarials” (ACS Infect Dis, 2020)
